{"source": "the supplement of paper PMC9694430"}
{"system": "LOC_OS03G12390-cb001", "experiment": "thermal shift delta Tm vs DMSO control; higher = stronger stabilization (binding)", "conditions": "12.5 µM; protein concentration 2 µM", "in_short": "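Rice kinase domain constructs were expressed in E. coli, purified, and tested by differential scanning fluorimetry with compound added in DMSO. Each well of a 96-well plate held 19.5 μl of 2 μM kinase in 100 mM potassium phosphate pH 7.5, 150 mM NaCl, 10% glycerol and 5 × SYPRO Orange, and fluorescence was read from 25°C to 95°C at 0.05°C/s. The melting temperature shift is the mean of triplicates, taken against protein with DMSO alone after Boltzmann fitting.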", "units": {"thermal shift delta Tm": "°C"}}
{"molecule": "COc1ccc(CC(=O)Nc2nc3c(s2)CCc2ccccc2-3)cc1OC", "thermal shift delta Tm": 0.4}
{"molecule": "CNS(=O)(=O)Nc1nccc(Cc2c(C)c3ccc(Oc4ncccn4)cc3oc2=O)c1F", "thermal shift delta Tm": 0.7}
{"molecule": "C[C@H](NC(=O)/C(C#N)=C/c1cccc(Br)n1)c1ccccc1", "thermal shift delta Tm": -2.64}
{"molecule": "COc1ccc(COc2cc3oc(=O)c4cc(C(C)O)ccc4c3cc2OC)cc1", "note": "(configuration not stated) [Palomid 529 (P529)]", "thermal shift delta Tm": -0.47}
{"molecule": "CC(C)(C)Cn1c(N)nc2ccc(-c3[nH]c(C(C)(C)C)nc3-c3ccc(F)cc3)nc21", "thermal shift delta Tm": -0.25}
{"molecule": "COc1ccccc1-c1cc(Nc2cccc(CS(N)(=O)=O)c2)ncn1", "thermal shift delta Tm": 0.77}
{"molecule": "Cn1cnc(N)c2ncnc1-2", "note": "[3-Methyladenine (3-MA)]", "thermal shift delta Tm": -0.25}
{"molecule": "C=CC(=O)N[C@H]1CCOC[C@H]1Nc1ncc2cc(-c3c(Cl)c(OC)cc(OC)c3Cl)ccc2n1", "thermal shift delta Tm": -0.37}
{"molecule": "CCS(=O)(=O)Nc1ccc2c(c1)/C(=C(/Nc1ccc(CN3CCCCC3)cc1)c1ccccc1)C(=O)N2", "note": "[Hesperadin]", "thermal shift delta Tm": 8.56}
{"molecule": "Cc1cc(Nc2cc(N3CCN(C)CC3)nc(/C=C/c3ccccc3)n2)n[nH]1", "note": "[ENMD-2076 L-(+)-Tartaric acid]", "thermal shift delta Tm": 4.22}
{"molecule": "Cc1ccc(F)c(NC(=O)Nc2ccc(-c3cccc4[nH]nc(N)c34)cc2)c1", "note": "[Linifanib (ABT-869)]", "thermal shift delta Tm": 3.38}
{"molecule": "CO[C@H]1C[C@@H]2CC[C@@H](C)[C@@](O)(O2)C(=O)C(=O)N2CCCC[C@H]2C(=O)O[C@H]([C@H](C)C[C@@H]2CC[C@@H](OCCO)[C@H](OC)C2)CC(=O)[C@H](C)/C=C(\\C)[C@@H](O)[C@@H](OC)C(=O)[C@H](C)C[C@H](C)/C=C/C=C/C=C/1C", "note": "[Everolimus (RAD001)]", "thermal shift delta Tm": 0.14}
